# Results reported in PubChem BioAssay (NCATS).
# Records with an inconclusive call do not appear. A call without a number means that no potency is given here. More than one record can exist for a structure, and the calls need not agree. Activity calls are given as the source filed them. The call rests on the fitted dose curve; in most records, active means well fitted curve in the direction sought with a large enough effect; inconclusive means small, poorly fitted or top-dose-only effect, or another doubt; inactive means no such curve, though single readings can be large; an effect the other way counts as inactive or inconclusive.
# Assay: qHTS for Inhibitors of Plasmodium falciparum (7G8) proliferation (AID 504316); further: nearly all actives have a fitted effect of over 65% in size; further: potency means the concentration at half of the fitted maximal effect
# Details: P. falciparum 7G8 in erythrocytes, SYBR Green DNA, 72 h; series mostly up to 6.7 µM
# Method in brief: (§1)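 Parasite growth measured as SYBR Green DNA fluorescence (ex 485, em 535 nm) after overnight lysis following 72 h culture at 37 °C, 0.3% parasitemia, 2.5% hematocrit. Values normalized against DMSO and 0.29 uM artemisinin controls, with plate-stack correction.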
row,SMILES,Potency
1,CCCNC(=O)OC[C@H]1O[C@H](CCON=C2C[C@@H](O)[C@@H](O)[C@@H]3[C@H]4C(=O)N(CC)C(=O)[C@@H]4CC[C@H]23)C=C[C@H]1Oc1ccc(OC)cc1,inactive
2,COC(=O)C1=C(C(=O)OC)[C@@H]2N(C)c3ccccc3[C@@]23C[C@@H](CO)N(C(=O)c2ccc(Br)cc2)C3=N1,inactive
3,CCCNC(=O)CC1OC(C2CCCCC2)Cc2ccccc21 (stereo not drawn),inactive
4,CCN1C(=O)N[C@@H](c2cccc(C(F)(F)F)c2)[C@H](C(C)=O)[C@H]1C,inactive
5,CCOC(=O)CN1C(=O)[C@]2(O[C@H](C)CC3=CCCC32)c2c(Br)cccc21 (stereo partly drawn),inactive
6,COCC=CC1=CC2=CC(=O)C(C)(OC(=O)c3cnc4ccccc4n3)C(=O)C2=CN1C1CC1 (stereo not drawn),inactive
7,COCCN1C(=O)NC(c2ccc(Br)cc2)C(C(=O)OC)=C1C (stereo not drawn),inactive
8,COC(=O)C1=C(C(=O)OC)[C@@H]2N(C)c3ccccc3[C@@]23CCC(=O)N(CC(C)C)C3=N1,inactive
9,COc1cc2c(cc1OC)[C@@H]1O[C@](c3ccsc3)(C2)Oc2cc(-c3ccccc3)oc(=O)c21,1.9 µM (active) and inactive
10,C=CCN1C(=O)[C@]2(OCCC=C[C@@H]2C)c2cc(OC)ccc21,inactive
11,CC#CCN1C(=O)NC(c2ccccc2)C(C(=O)OCC)=C1c1ccccc1 (stereo not drawn),inactive
12,CCN1C(=O)N(C)C(c2ccccc2)C(C(=O)OC)=C1C (stereo not drawn),inactive
13,CC(=O)OC[C@H]1O[C@H](c2ccc(C(C)=O)cc2)C=C[C@H]1OC(C)=O,inactive
14,COC(=O)[C@@H]1CC[C@H](C)[C@@H](c2ccc(C)cc2)N1C(=O)c1ccc(C=NOC[C@@H](O)[C@H]2O[C@@H]3OC(C)(C)O[C@H]3[C@@H]2O)cc1,1.2 µM (active)
15,CCCCCCCC1=CC2=CC(=O)C(C)(O)C(=O)C2=CN1CCCC (stereo not drawn),inactive
16,C=CCOC(=O)C(C(C)=O)[C@@H](NC(=O)OC)c1cccs1 (stereo partly drawn),inactive
17,C=C(C(=O)OCC)C(=O)c1ccccc1,inactive
18,CCN1C(=NCc2ccc(OC)cc2)N[C@@H](CCc2ccccc2)[C@H](C(=O)NCc2ccc(OC)cc2)[C@H]1C,inactive
19,C=CC1=C2C=C(C3CC3)N(C3CCCCC3)C=C2C(=O)C(C)(OC(=O)c2ccco2)C1=O (stereo not drawn),inactive
20,CC(=O)OC[C@H]1O[C@@H](ON=C2C[C@@H](O)[C@@H](O)[C@@H]3[C@H]4C(=O)N(C5CCCCC5)C(=O)[C@@H]4CC[C@@H]23)[C@H](OC(C)=O)[C@@H](OC(C)=O)[C@H]1OC(C)=O,inactive
21,CC(C)(C)OC(=O)NCCCC1=CC2=CC(=O)C(C)(O)C(=O)C2=CO1 (stereo not drawn),inactive
22,CC(C)=NOCc1ccc(-c2cn([C@@H]3COC[C@@H]3O)nn2)cc1,inactive
23,COc1ccc2c(c1)O[C@@H](c1ccc3c(c1)OCO3)[C@H](O)C2=O,inactive
24,COC(=O)N1[C@H]2CC[C@@]3(C)CC(=O)C[C@]1(C)C3c1ccccc12,inactive
25,COC(=O)CC=C1c2ccc3c(c2[C@@H](OC)[C@@H]1C)OCO3,inactive
26,C[C@H]1COC(=O)[C@H](Cc2ccccc2)NC(=O)[C@@H](C)COC(=O)[C@H](Cc2ccccc2)NC1=O,inactive
27,COC(=O)[C@H](COC(C)(C)C)NC(=O)O[C@@H]1C(=O)c2ccc(OC)cc2O[C@H]1c1ccc2c(c1)OCO2,inactive
28,COC(=O)N[C@@H](c1ccco1)C(C(C)=O)C(=O)OC (stereo partly drawn),inactive
29,C=CCNC(=O)[C@H]1C=C(OC)C(=O)C[C@H]2c3ccccc3C[C@]12C,inactive

# Assay: qHTS for Inhibitors of Plasmodium falciparum (HB3) proliferation (AID 504318); further: nearly all actives have a fitted effect of over 60% in size
# Details: P. falciparum HB3 in erythrocytes, SYBR Green DNA, 72 h; series mostly up to 7.21 µM
# Method in brief: as §1
row,SMILES,Potency
1,COc1ccc(-c2ccc3c(n2)CCCN3CC(O)CN2CCCc3nc(C)c(C)cc32)cc1 (stereo not drawn),inactive
2,COc1cc(O)c(C(=O)C=Cc2ccccc2)c(O)c1,inactive
3,CCCCCCN1C(=O)CC[C@@]23C1=NC(C(=O)OC)=C(C(=O)OC)[C@@H]2N(Cc1ccccc1)c1ccccc13,inactive
4,CC(C)=CCCC(C)=CCON=C1C[C@@H](O)[C@@H](O)[C@@H]2[C@H]3C(=O)N(c4ccc(F)cc4F)C(=O)[C@@H]3CC[C@H]12,inactive
5,O=C(NC(CC1=CCCCC1)c1ccccc1)C(F)(F)F (stereo not drawn),inactive
6,CCN(CC)CCCN=C1NC(c2ccccc2)C(C(=O)OC)=C(C)N1CC (stereo not drawn),inactive
7,C=CC[C@@H]1C=C[C@H](ON=C(C)CCN2CCCCc3nc(C)c(C)cc32)[C@H](CO)O1,inactive
8,COC(=O)[C@H](COC(C)(C)C)NC(=O)O[C@@H]1C(=O)c2ccc(OC)cc2O[C@H]1c1cccc(C(F)(F)F)c1,inactive
9,CCC12C=C(C=Cc3ccccc3)C(CC)(C1)C(c1ccccc1)CC2=O (stereo not drawn),inactive
10,CCN1C(=NCCc2ccccn2)NC(c2cccc(C(F)(F)F)c2)C(C(=O)OC)=C1C (stereo not drawn),inactive

# Assay: qHTS for Inhibitors of Plasmodium falciparum (CP250) proliferation (AID 504320)
# Details: P. falciparum CP250 in erythrocytes, SYBR Green DNA, 72 h; series mostly up to 6.7 µM
# Method in brief: as §1
row,SMILES,Potency
1,CCCNC(=O)OC[C@H]1O[C@H](CCON=C2C[C@@H](O)[C@@H](O)[C@@H]3[C@H]4C(=O)N(CC)C(=O)[C@@H]4CC[C@H]23)C=C[C@H]1Oc1ccc(OC)cc1,inactive
2,COC(=O)C1=C(C(=O)OC)[C@@H]2N(C)c3ccccc3[C@@]23C[C@@H](CO)N(C(=O)c2ccc(Br)cc2)C3=N1,inactive
3,CCCNC(=O)CC1OC(C2CCCCC2)Cc2ccccc21 (stereo not drawn),inactive
4,CCN1C(=O)N[C@@H](c2cccc(C(F)(F)F)c2)[C@H](C(C)=O)[C@H]1C,inactive
5,CCOC(=O)CN1C(=O)[C@]2(O[C@H](C)CC3=CCCC32)c2c(Br)cccc21 (stereo partly drawn),inactive
6,COCC=CC1=CC2=CC(=O)C(C)(OC(=O)c3cnc4ccccc4n3)C(=O)C2=CN1C1CC1 (stereo not drawn),inactive
7,COCCN1C(=O)NC(c2ccc(Br)cc2)C(C(=O)OC)=C1C (stereo not drawn),inactive
8,COC(=O)C1=C(C(=O)OC)[C@@H]2N(C)c3ccccc3[C@@]23CCC(=O)N(CC(C)C)C3=N1,inactive
9,COc1cc2c(cc1OC)[C@@H]1O[C@](c3ccsc3)(C2)Oc2cc(-c3ccccc3)oc(=O)c21,inactive
10,C=CCN1C(=O)[C@]2(OCCC=C[C@@H]2C)c2cc(OC)ccc21,inactive
11,CC#CCN1C(=O)NC(c2ccccc2)C(C(=O)OCC)=C1c1ccccc1 (stereo not drawn),inactive
12,CCN1C(=O)N(C)C(c2ccccc2)C(C(=O)OC)=C1C (stereo not drawn),inactive
13,CC(=O)OC[C@H]1O[C@H](c2ccc(C(C)=O)cc2)C=C[C@H]1OC(C)=O,inactive
14,COC(=O)[C@@H]1CC[C@H](C)[C@@H](c2ccc(C)cc2)N1C(=O)c1ccc(C=NOC[C@@H](O)[C@H]2O[C@@H]3OC(C)(C)O[C@H]3[C@@H]2O)cc1,inactive
15,CCCCCCCC1=CC2=CC(=O)C(C)(O)C(=O)C2=CN1CCCC (stereo not drawn),inactive
16,C=CCOC(=O)C(C(C)=O)[C@@H](NC(=O)OC)c1cccs1 (stereo partly drawn),inactive
17,C=C(C(=O)OCC)C(=O)c1ccccc1,inactive
18,CCN1C(=NCc2ccc(OC)cc2)N[C@@H](CCc2ccccc2)[C@H](C(=O)NCc2ccc(OC)cc2)[C@H]1C,inactive
19,C=CC1=C2C=C(C3CC3)N(C3CCCCC3)C=C2C(=O)C(C)(OC(=O)c2ccco2)C1=O (stereo not drawn),inactive
20,CC(=O)OC[C@H]1O[C@@H](ON=C2C[C@@H](O)[C@@H](O)[C@@H]3[C@H]4C(=O)N(C5CCCCC5)C(=O)[C@@H]4CC[C@@H]23)[C@H](OC(C)=O)[C@@H](OC(C)=O)[C@H]1OC(C)=O,inactive
21,CC(C)(C)OC(=O)NCCCC1=CC2=CC(=O)C(C)(O)C(=O)C2=CO1 (stereo not drawn),inactive
22,CC(C)=NOCc1ccc(-c2cn([C@@H]3COC[C@@H]3O)nn2)cc1,inactive
23,COc1ccc2c(c1)O[C@@H](c1ccc3c(c1)OCO3)[C@H](O)C2=O,inactive
24,COC(=O)N1[C@H]2CC[C@@]3(C)CC(=O)C[C@]1(C)C3c1ccccc12,inactive
25,COC(=O)CC=C1c2ccc3c(c2[C@@H](OC)[C@@H]1C)OCO3,inactive
26,C[C@H]1COC(=O)[C@H](Cc2ccccc2)NC(=O)[C@@H](C)COC(=O)[C@H](Cc2ccccc2)NC1=O,inactive
27,COC(=O)[C@H](COC(C)(C)C)NC(=O)O[C@@H]1C(=O)c2ccc(OC)cc2O[C@H]1c1ccc2c(c1)OCO2,inactive
28,COC(=O)N[C@@H](c1ccco1)C(C(C)=O)C(=O)OC (stereo partly drawn),inactive
29,C=CCNC(=O)[C@H]1C=C(OC)C(=O)C[C@H]2c3ccccc3C[C@]12C,inactive
